# PubChem BioAssay (NCATS)
# Records with an inconclusive call do not appear. A call without a number means that no potency is given here. The source made the active and inactive calls. Calls follow the shape of the dose curve; as a rule, active = well fitted curve in the direction sought with a large enough effect; inconclusive = small, poorly fitted or top-dose-only effect, or another doubt; inactive = no such curve, though single readings can be large; an effect the other way counts as inactive or inconclusive.
# Assays:
# [1] = qHTS to identify inhibitors of the type 1 interferon - major histocompatibility complex class I in skeletal muscle: primary screen against the NCATS Pharmaceutical Collection (AID 1347407);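 also: luminescence of HiBiT knocked into endogenous HLA-B as interferon-induced MHC class I level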; also: potency is read from the fitted curve at half-maximal effect
# Method in brief: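 A qHTS format is used: 8-point, 1:5 compound series with 46 uM top final concentration, applied alongside 4 ng/ml IFN-beta to HLA-B*08:01-HiBiT knock-in myoblasts. Luminescence is measured after 24 h treatment.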
# [2] = target: Protein phosphatase 1D (Homo sapiens) (UniProt O15297); assay: RapidFire Mass Spectrometry qHTS Assay for Modulators of WT P53-Induced Phosphatase 1 (WIP1) (AID 1347424);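 also: amount of dephosphorylated VEPPL-S-QETFS peptide product formed by WIP1; series mostly up to about 63 µM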
# Method in brief: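 Mass-spectrometric measurement of dephosphorylated peptide after a 5 min room-temperature reaction of 10 nM WIP1 with 2 uM phosphopeptide, following 1 h compound preincubation in 30 mM MgCl2 buffer.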
# [3] = target: Protein phosphatase 1D (Homo sapiens) (UniProt O15297); assay: Rhodamine-PBP qHTS Assay for Modulators of WT P53-Induced Phosphatase 1 (WIP1) (AID 1347425)
# Method in brief: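 The read-out is the change in Rhodamine-PBP fluorescence (f1 - f0, ex 525/em 598 nm) as Pi is released, read each minute for 11 min. Final reaction: 5 nM WIP1, 10 uM phosphopeptide VEPPL-pS-QETFS, 10 uM Rh-PBP, 50 mM Tris-HCl pH 7.5, 30 mM MgCl2. Compound was preincubated with enzyme for 1 hour at room temperature.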
# [4] = qHTS to identify inhibitors of the type 1 interferon - major histocompatibility complex class I in skeletal muscle: primary screen against the NCATS Mechanism Interrogation Plate v5.0 (MIPE) Libary (AID 1347411); also: nearly all actives have a fitted effect of over 65% in size
# Method in brief: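 IFN-beta-driven (4 ng/ml) HLA-B-HiBit expression in CRISPR-tagged C25cl48 myoblasts; compounds 11-pt, 1:3, max 46 uM, 24 hr exposure; lytic NanoLuc complementation luminescence.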
# Protein phosphatase 1D (Homo sapiens), sequence (O15297 whole entry, looked up): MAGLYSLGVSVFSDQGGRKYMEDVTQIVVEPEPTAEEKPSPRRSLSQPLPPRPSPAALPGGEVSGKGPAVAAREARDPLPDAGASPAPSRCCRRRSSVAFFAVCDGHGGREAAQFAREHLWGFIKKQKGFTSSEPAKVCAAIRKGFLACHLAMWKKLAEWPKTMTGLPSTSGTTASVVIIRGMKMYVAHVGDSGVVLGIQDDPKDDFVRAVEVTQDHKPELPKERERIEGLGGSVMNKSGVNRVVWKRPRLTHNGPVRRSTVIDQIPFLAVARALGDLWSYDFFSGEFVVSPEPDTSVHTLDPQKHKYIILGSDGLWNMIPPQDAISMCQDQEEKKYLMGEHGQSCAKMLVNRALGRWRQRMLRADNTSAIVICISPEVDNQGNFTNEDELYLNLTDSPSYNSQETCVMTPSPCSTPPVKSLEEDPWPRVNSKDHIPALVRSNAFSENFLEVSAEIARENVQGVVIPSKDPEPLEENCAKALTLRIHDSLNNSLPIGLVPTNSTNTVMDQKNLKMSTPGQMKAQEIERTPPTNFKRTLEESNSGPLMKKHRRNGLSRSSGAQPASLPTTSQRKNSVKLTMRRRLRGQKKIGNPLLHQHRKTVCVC
SMILES,Potency [1],Potency [2],outcome [3],Potency [4]
CCOC(=O)C(=O)c1csc(NC=O)n1,inactive,inactive,inactive,–
O=S(=O)(O)c1ccc2nc(-c3ccccc3)[nH]c2c1,inactive,inactive,inactive,–
CC1(C)S[C@@H]2[C@H](NC(=O)C(c3ccccc3)S(=O)(=O)O)C(=O)N2[C@H]1C(=O)O (stereo partly specified),inactive,inactive,inactive,–
Cc1ccc(/C=N/n2c(-c3ccccc3)csc2=S)cc1,inactive,inactive,inactive,–
CC[N+](CC)(CC)CCOC(=O)C(C1CCCC1)C1CCCC1,inactive,inactive,inactive,–
Nc1ccc2cc3ccc(N)cc3nc2c1,–,inactive,inactive,–
COc1ccc(CCC(C)=O)cc1,inactive,inactive,inactive,–
CCOC(=O)C(=O)CCCCCCl,inactive,–,inactive,–
O=C1NC(c2ccccc2)(c2ccccc2)C(=O)N1COP(=O)(O)O,inactive,–,inactive,–
CCCCCCCCCCCCCCCC[N+](C)(C)Cc1ccccc1,23.6 µM (active),–,inactive,–
C[C@@]12CCC[C@H]1[C@@H]1CC[C@H]3C[C@@H](O)CC[C@]3(C)[C@H]1CC2,inactive,inactive,inactive,–
O=C1NCCN1CCN1CCC(c2cn(-c3ccc(F)cc3)c3ccc(Cl)cc23)CC1,–,inactive,inactive,–
c1ccc(C(O[C@H]2CCCN(CCc3ccc4c(c3)OCO4)C2)c2ccccc2)cc1,inactive,–,inactive,–
CO/N=C(/C(=O)N[C@@H]1C(=O)N2C(C(=O)OCOC(=O)C(C)(C)C)=C(C)CS[C@H]12)c1csc(N)n1,inactive,inactive,inactive,–
NC(=O)C1(N2CCCCC2)CCN(CCCN2c3ccccc3CCc3ccc(Cl)cc32)CC1,23.6 µM (active),inactive,inactive,–
Cc1cc(CCCOc2c(C)cc(-c3noc(C(F)(F)F)n3)cc2C)on1,inactive,inactive,inactive,–
O=C(OCC(O)CO)c1ccccc1Nc1ccnc2c(C(F)(F)F)cccc12 (stereo unspecified),–,inactive,inactive,–
CN1CCCN(C(c2ccccc2)c2ccc(Cl)cc2)CC1 (stereo unspecified),inactive,inactive,inactive,–
COC(=O)[C@H]1[C@H]2C[C@@H]3c4[nH]c5cc(OC)ccc5c4CCN3C[C@H]2C[C@@H](OC(=O)/C=C/c2ccc(O)c(OC)c2)[C@@H]1OC,inactive,–,inactive,–
CC(C)OP(=O)(CP(=O)(OC(C)C)OC(C)C)OC(C)C,inactive,inactive,inactive,–
N#CC1(c2ccc(F)cc2)CCC(=O)CC1,inactive,inactive,inactive,–
CCCCCCOC(=O)NC(=N)c1ccc(NCc2nc3cc(C(=O)N(CCC(=O)OCC)c4ccccn4)ccc3n2C)cc1,–,–,inactive,inactive
CN(C)CCOC1=Cc2ccccc2Sc2ccc(Cl)cc21,inactive,inactive,inactive,–
Nc1ccc(O)cc1,–,–,inactive,–
